Drawing on PubChem BioAssay AID1347165 (National Center for Advancing Translational Sciences (NCATS), 2019), this text covers Potency for 67 molecules.

The whole screen tested about 220,000 compounds, of which about 5,700 (2.6%) were called active. Another 18% or so got no clear call; they are omitted. Calls follow the shape of the dose curve; as a rule, active = well fitted inhibition curve with a large enough effect; inconclusive = small, poorly fitted or top-dose-only effect; inactive = no such curve, though single readings can be large or run the other way. The list comes from a sample in which actives are over-represented; it also holds similar structures and randomly drawn compounds. Where a call stands in place of a potency, no number is given.
Potency is read from the fitted curve at half-maximal effect.

Chain of Lysine-specific demethylase 5B (Homo sapiens) (Q9UGL1 whole entry, looked up): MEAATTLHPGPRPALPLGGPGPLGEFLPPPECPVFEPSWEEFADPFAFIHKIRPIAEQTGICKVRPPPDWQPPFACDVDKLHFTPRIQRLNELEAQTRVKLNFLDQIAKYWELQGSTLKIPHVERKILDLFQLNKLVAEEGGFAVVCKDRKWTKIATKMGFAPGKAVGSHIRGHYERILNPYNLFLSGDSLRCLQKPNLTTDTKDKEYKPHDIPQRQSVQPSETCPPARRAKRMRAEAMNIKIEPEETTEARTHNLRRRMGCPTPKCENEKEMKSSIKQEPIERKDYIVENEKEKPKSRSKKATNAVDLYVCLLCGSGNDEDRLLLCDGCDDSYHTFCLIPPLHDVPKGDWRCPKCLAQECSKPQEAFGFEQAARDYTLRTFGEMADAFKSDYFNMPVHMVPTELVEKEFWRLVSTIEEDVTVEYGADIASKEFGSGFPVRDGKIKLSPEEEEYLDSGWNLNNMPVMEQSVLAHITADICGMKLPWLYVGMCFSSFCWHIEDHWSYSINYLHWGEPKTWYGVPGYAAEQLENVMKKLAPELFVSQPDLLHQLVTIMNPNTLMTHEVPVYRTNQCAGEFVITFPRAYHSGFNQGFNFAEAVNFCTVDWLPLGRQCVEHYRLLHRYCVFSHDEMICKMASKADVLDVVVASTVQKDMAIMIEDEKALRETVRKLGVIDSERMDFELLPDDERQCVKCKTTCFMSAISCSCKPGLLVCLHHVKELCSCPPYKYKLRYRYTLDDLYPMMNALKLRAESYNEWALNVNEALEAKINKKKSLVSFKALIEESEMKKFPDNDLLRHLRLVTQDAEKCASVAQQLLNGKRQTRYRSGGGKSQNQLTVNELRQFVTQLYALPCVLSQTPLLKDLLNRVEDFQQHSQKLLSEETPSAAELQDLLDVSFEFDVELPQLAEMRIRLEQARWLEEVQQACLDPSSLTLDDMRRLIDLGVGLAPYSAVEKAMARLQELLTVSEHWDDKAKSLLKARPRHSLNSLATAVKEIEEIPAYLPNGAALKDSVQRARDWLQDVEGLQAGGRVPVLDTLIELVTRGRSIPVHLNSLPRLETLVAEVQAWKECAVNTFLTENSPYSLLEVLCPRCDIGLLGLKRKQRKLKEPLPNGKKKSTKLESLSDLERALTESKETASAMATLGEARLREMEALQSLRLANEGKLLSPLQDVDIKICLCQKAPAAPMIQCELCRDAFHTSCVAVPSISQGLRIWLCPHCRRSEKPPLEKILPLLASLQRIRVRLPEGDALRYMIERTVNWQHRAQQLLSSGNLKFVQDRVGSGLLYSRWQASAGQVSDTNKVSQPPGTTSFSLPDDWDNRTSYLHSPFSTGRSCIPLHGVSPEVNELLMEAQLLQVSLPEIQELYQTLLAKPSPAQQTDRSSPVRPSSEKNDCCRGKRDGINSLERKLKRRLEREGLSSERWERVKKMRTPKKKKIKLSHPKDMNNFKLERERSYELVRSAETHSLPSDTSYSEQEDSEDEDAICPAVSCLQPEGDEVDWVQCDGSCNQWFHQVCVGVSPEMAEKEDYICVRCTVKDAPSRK

This test addresses Lysine-specific demethylase 5B (Homo sapiens) (UniProt Q9UGL1). Description: Primary screen for KDM5B Histone Demethylases FDH-coupled qHTS. Also: nearly all actives have a fitted effect of over 70% in size. The settings on record: FDH-coupled NADH fluorescence (FDH is formaldehyde dehydrogenase); series mostly up to 57.7 µM. The gist of the method: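 qHTS format, multiple compound concentrations. Buffer 50 mM HEPES pH 7.5/0.01% Tween-20; 200 nM KDM5BΔAP final; 10 min compound preincubation; substrate-mix levels 12.5 µM peptide, 25 µM α-KG, 0.25 mM NAD⁺; 30 min RT; ΔRFU.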
A general note: Quantitative high-throughput screening tests each substance at several concentrations.
Regarding `O=C(COc1ccc(Cl)cc1)Nc1ccc2oc(-c3ccc(F)cc3)nc2c1`, the Potency result is “inactive”. Next, `CC(Sc1nc(N)cc(N)n1)C(=O)c1ccc(Cl)cc1` (configuration not stated): “inactive”; `Cc1cc(C)c(OCC(=O)Nc2ccc(NC(=O)c3ccco3)cc2)c(Br)c1`: “inactive”; `O=C(CSc1nc(-c2ccc(F)cc2)cc(C(F)(F)F)n1)NC1CCCC1`: “inactive”.

Take `CSCCC(NC(=O)[C@@H](NC(=O)c1ccc(F)cc1)C(C)C)c1nnc2ccccn12` (some centres not stated): the Potency entry was “inactive”. Turning to `CCOC(=O)C1=C(N)Oc2c(oc(CO)cc2=O)C1c1ccccc1C(F)(F)F` (configuration not stated), the Potency entry was “inactive”. Next, `O=C(CN1N=C(c2ccccc2F)c2cc(Cl)ccc2S1(=O)=O)Nc1cc(F)ccc1F`: “inactive”; `COc1cccc(-c2cc(C3CCN(C(=O)Nc4ccccc4Cl)CC3)[nH]n2)c1`: “inactive”; `CN(CC(=O)Nc1ccc2c(c1)OC1(CCCCC1)O2)Cc1cccs1`: “inactive”. In the case of `COc1cccc(CN2CCOC3CCN(C(=O)c4cccnc4)CC3C2=O)c1` (configuration not stated) it was “inactive”; in that of `OCc1cccc(-c2cc(C3=CCOCC3)c3cncn3c2)c1`, 31.6 µM (active). In the case of `O=C(Cc1cccc(Cl)c1)N1CCC2(CN[S+](=O)([O-])c3cccnc3O2)C1` (configuration not stated) it was “inactive”; in that of `O=C(NCc1nnc2n1C(C(=O)NC1CC1)CC2)c1ccncc1` (configuration not stated), “inactive”; in that of `CCc1ccc(OCC(=O)Nc2ccc(S(=O)(=O)NC(C)(C)C)cc2)cc1`, “inactive”.

Regarding `Cc1nnn2c(C(=O)NC3CC3)cccc12`, the Potency is 35.5 µM (active). Regarding `CC(NC(=O)c1ccco1)c1ccc(-c2ccccc2)cc1` (configuration not stated), the Potency entry is “inactive”. In the case of `Cn1nc(CC(=O)Nc2cccc(Cl)c2)c2ccccc2c1=O` it was “inactive”; in that of `CCOc1ccc(-c2nc(Cn3nnc(C(=O)NCc4ccc(Cl)cc4)c3N)c(C)o2)cc1OC`, “inactive”; in that of `COc1ccccc1NC(=O)C1c2ccccc2C(=O)N(CC(C)C)C12CCCC2` (configuration not stated), “inactive”. In the case of `O=C(O)CC1(CC(=O)NC2CCN(Cc3ccccc3)CC2)CCCC1` it was “inactive”. Next, `Cc1ccc(C(=O)N2CCN(c3oc(C4CC4)nc3C#N)CC2)c(C)c1`: “inactive”; `COc1ccc2[nH]c(C(=O)N3C[C@@H](Oc4ccccc4)C[C@H]3C(=O)N3CCCC3)cc2c1`: “inactive”. On to `CC(C)c1ccc(C(=O)OC2CCOC2=O)cc1` (configuration not stated), for which the Potency result is “inactive”. Next, `CN(C)c1ccc(C(=O)N[C@H]2C[C@H]3C(=O)NC[C@@H](CCC(=O)N4CCCCC4)N3C2)cc1`: “inactive”; `NC(=O)CN1CCC(NC(=O)c2ccc(Oc3ccc(F)cc3)cc2)CC1`: “inactive”; `CN(C)C[C@@H]1CN(S(C)(=O)=O)C[C@H]1NC(=O)c1nn(C)c2ccccc12`: 28.2 µM (active). In the case of `O=[S+]([O-])(Nc1cccnc1)c1ccc2c(c1)OCCN(Cc1cscn1)C2` it was 35.5 µM (active). In the case of `O=C(Cc1ccc(F)cc1)NC1CCN(c2cc(-c3ccc(Cl)cc3)[nH]n2)CC1` it was “inactive”; in that of `O=C(O)CC/C(=C/c1cccc(Oc2ccc(Cl)cc2)c1)c1nc2ccccc2s1`, “inactive”; in that of `O=C(NC1C[C@H]2CC[C@@H](C1)N2S(=O)(=O)c1ccc2c(c1)OCCO2)c1ccc(F)cc1` (some centres not stated), “inactive”.

Regarding `Cc1nn2c(c1-c1ccccc1-c1ccccc1)N(CC1CC1)CCC2`, the Potency is 28.2 µM (active). For `CN(C)CCN(C)c1ccc(-c2nc(-c3ccccc3F)no2)cn1`, the Potency is 28.2 µM (active). In the case of `O=C1c2ccccc2NC(c2cnc3ccccc3n2)N1c1ccc(Cl)cc1` (configuration not stated) it was “inactive”; in that of `Cc1noc(-c2cccn3c(CNC(=O)c4ccco4)nnc23)n1`, 28.2 µM (active); in that of `CCOc1ccc(CN(C)CC(O)COc2ccc(C)cc2C)cc1OC` (configuration not stated), “inactive”. `Cc1cc(Br)ccc1NC(=O)CN(C)Cc1ncc(-c2ccc(F)cc2)o1`: the Potency entry is “inactive”.

Regarding `CC(C)NC(=O)Nc1cccc(C(=O)Nc2cccc(Cl)c2)c1`, the Potency result was “inactive”. Next, `CNCCCNC(=O)C(=O)Nc1cccc2[nH]ccc12`: “inactive”.

Consider `O=C(Cc1cccc(Cl)c1)N1CCC2(CC1)CN[S+](=O)([O-])c1cccnc1O2`, for which the Potency was 79.4 µM (active). In the case of `CCCN1C(=O)Cc2cc(C(=O)NC3CC3)ccc21` it was “inactive”; in that of `CCNC(=O)NC(=O)C(C)Sc1nc(-c2ccccc2)c(-c2ccccc2)o1` (configuration not stated), “inactive”; in that of `Fc1ccc(-c2cnc3n[nH]c(-c4ccc5c(c4)OCO5)c3n2)cc1`, “inactive”. In the case of `O=C(Nc1ccc(F)cc1F)c1ccc2c(c1)n(Cc1cccc(F)c1)c(=O)c1ccnn12` it was “inactive”. As to `CC1(c2cccnc2)N(Cc2ccccc2)C(=O)OC12CCN(C(=O)c1cccc(Cl)c1)CC2` (configuration not stated), the Potency entry was “inactive”. In the case of `CCc1cccc2c(C(=O)C(Nc3cccc(CO)c3)c3ccccc3)c[nH]c12` (configuration not stated) it was “inactive”; in that of `O=C(NCCc1nc2ccccc2[nH]1)c1ccc(N2CCCN(Cc3ccccc3)C2=O)cc1`, “inactive”; in that of `O=C(c1nc2c(o1)CCN(Cc1ccccc1F)CC2)N1CCOCC1`, “inactive”. On to `COCCn1c(C)cnc1CC1CCN(C(=O)c2ccc(OC)cc2OC)CC1`, for which the Potency result was “inactive”.

With `Cc1nn2c(c1-c1ccccc1Oc1ccccc1)N(C(=O)C(C)C)CCC2`, the Potency entry is “inactive”. In the case of `O=C(NCc1ccccc1)C1CCN(c2nc3ccccc3o2)CC1` it was “inactive”; in that of `Cc1cc(C(=O)NCCc2ccc(Cl)cc2)c(C)o1`, “inactive”.

`COc1cc(C(=O)N2CCC(c3ccncc3)CC2)cc(OC)c1OC`: the Potency result is “inactive”. Next, `CCC(C)c1ccc(NC(=S)N2CCCC2)cc1` (configuration not stated): “inactive”; `N#Cc1cc2c(nc1SCC(=O)NCCc1ccccc1)CCCC2`: “inactive”; `CC(c1nc2ccccc2s1)N(C)C(=O)c1cccc(S(=O)(=O)Nc2ccc(Cl)cc2)c1` (configuration not stated): “inactive”. In the case of `CNc1nc(N2CC[C@H](N3CCN(C)CC3)[C@H](CCC(=O)O)C2)ncc1F` it was 14.1 µM (active); in that of `CCc1noc(-c2cccn3c(CNC(=O)c4ccncc4)nnc23)n1`, 28.2 µM (active); in that of `COCC(=O)N[C@H]1CO[C@H]2[C@@H]1OC[C@@H]2Nc1nccc(C(C)(C)C)n1`, “inactive”. In the case of `CCCOc1ccc2ccccc2c1CN(C)C(=O)c1n[nH]c(=O)c2ccccc12` it was “inactive”.

Take `C[S+](=O)([O-])c1cccc(-c2ncc3c(n2)OCCN(Cc2ccc(F)cc2F)C3=O)c1`: the Potency result was “inactive”. Next, `Cc1ccc(C(=O)NC2CCSC2=O)cc1C` (configuration not stated): “inactive”; `CN(C)[C@@H]1CN(C(=O)c2cccn2C)CC[C@@H]1CO`: “inactive”. Next, `CCN1CCN(C(=O)Cn2nc(C)c3sc(-c4ccccc4)nc3c2=O)CC1`: 22.4 µM (active); `COc1cccc(-c2nc3ccc(-c4ccc5c(c4)OCO5)cc3o2)c1OC`: “inactive”; `CC(=O)Nc1scc(-c2cc(C)ccc2C)c1C#N`: “inactive”. Next, `O=C(Nc1ccc(-n2cccn2)cc1)C1CCN(Cc2ccsc2)CC1`: “inactive”; `CC(=O)NCC1Cn2cccc2CN1Cc1ccccc1` (configuration not stated): 28.2 µM (active).
